Bioassay records (PubChem)
Most compounds without a hit are left out; they make up all but 3.7% or so of the library.
FMDV antiviral: foot and mouth disease virus antiviral activity; Potency, µM (highest dose often 57.9 µM), for inactives: at the highest dose activity change, negative = inhibition, actives largely listed as inhibitors; actives 1.2% (n = 410,000); FMDV antiviral cell-based qHTS; calls by dose curve; tested in HEK293T cells; note: read-out not given here; nearly all actives have a fitted effect of over 45% in size
Sm TGR inh: blocks Schistosoma mansoni thioredoxin glutathione reductase | Q962Y6 | purified TGR, DTNB reduction, TNB absorbance 405 nm | Potency, µM (titrated, usually from 114 µM), for inactives: at the top dose activity change, negative = inhibition, hits mostly inhibitors | actives 3% (n = 360,000); note: nearly all actives have a fitted effect of over 60% in size
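Kinetic colorimetric format: TGR-catalysed, NADPH-driven DTNB reduction monitored via TNB absorbance. Enzyme dispensed at 20 nM; compound exposure 15 min at room temperature before reaction start.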
RE007 growth inh: less growth of the S. pombe RE007 Vpr strain | S. pombe RE007 Vpr strain, BacTiter-Glo ATP luminescence, 24 h | Potency, µM (highest dose often 92.2 µM), for inactives: at the top dose activity change, negative = less growth, hits mostly inhibitors | actives 0.21% (n = 360,000); active = well fitted falling curve with a large enough effect; inconclusive = small, poorly fitted or top-dose-only effect; inactive = no such curve, though single readings can be large or run the other way; note: nearly all actives have a fitted effect of over 50% in size
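Fission yeast strain RE007, carrying one chromosomally integrated HIV-1 vpr copy, was seeded at OD 0.01 in PMG+AL medium with 23 nL pinned compound. After 24 h at 30 °C and 99% humidity, viability was read by BacTiter-Glo luminescence.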
TbPYK inhibitor: blocks Trypanosoma brucei pyruvate kinase. TbPYK enzyme, Kinase-Glo Plus ATP luminescence, 45 min. actives 0.12% (n = 410,000). Potency, µM (series often up to 76.8 µM), inactives show top-dose activity, negative = inhibition, usual class: inhibitors; note: nearly all actives have a fitted effect of over 50% in size
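Enzyme and substrate buffer are dispensed first and compound is pin-transferred. ADP at 130 uM final then starts the reaction, which runs 45 min at room temperature. Detection reagent is added for 10 min before luminescence is imaged.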
Active calls of the source: *; [ ] = another dose, or the depositor's remark. Unless noted, calls come from the whole dose curve; as a rule, active = well fitted curve in the direction sought with a large enough effect; inconclusive = small, poorly fitted or top-dose-only effect, or another doubt; inactive = no such curve, though single readings can be large; an effect the other way counts as inactive or inconclusive. % is set by controls: 0 for no effect and ±100 for the full control effect; potency is the fitted concentration of half-maximal effect.

What do the screens show for `COC(=O)C1CCCCN1Cc1nc(N(C)C)c2ccccc2n1` (stereo not drawn)?
FMDV antiviral: -3%

Results for Cc1ccc2c(c1)NC(=O)C(CC(=O)NCCCN1CCCCC1)O2 (stereo not drawn) ?
FMDV antiviral: -2%; Sm TGR inh: 100µM*; RE007 growth inh: -5%; TbPYK inhibitor: 1%

What do the screens show for `CC1(C)SC2C(NC(=O)C(c3ccccc3)S(=O)(=O)O)C(=O)N2C1C(=O)O` (stereo not drawn)?
TbPYK inhibitor: -14%

Results for Cc1cc(C)nc(NS(=O)(=O)c2ccc(NC(=S)NC(=O)c3cccnc3)cc2)n1 ?
FMDV antiviral: 118%; Sm TGR inh: inconclusive; RE007 growth inh: -16%; TbPYK inhibitor: -2%

What do the screens show for `CCC(CC)C1C(C#N)=C(N)Oc2n[nH]c(-c3ccccc3)c21` (stereo not drawn)?
Sm TGR inh: -7%; RE007 growth inh: -13%; TbPYK inhibitor: 5%

Results for COc1ccc(NS(=O)(=O)c2ccc(NC(=S)NC(=O)c3ccc(F)cc3)cc2)nn1 ?
FMDV antiviral: 3%; Sm TGR inh: 45µM*; RE007 growth inh: -14%; TbPYK inhibitor: -1%

How did CCn1c(-c2cccnc2)nc2cc(NC(=O)COC)cc(C(=O)N3CCOc4ccccc4C3)c21 do in these assays?
FMDV antiviral: 2%

What do the screens show for `Cc1ccc(-n2ncc3c(N4CCN(Cc5ccccc5)CC4)ncnc32)cc1C`?
FMDV antiviral: 14µM*; Sm TGR inh: -3%; TbPYK inhibitor: -1%

Results for COc1cc2cc(CN(Cc3nnnn3Cc3ccco3)C3CCCCC3)c(=O)[nH]c2cc1OC ?
FMDV antiviral: -24%; Sm TGR inh: 13µM*; RE007 growth inh: 20%; TbPYK inhibitor: 2%

Results for COc1cc(/C=N/N=C2/NC(=O)C(CC(=O)O)S2)ccc1OCc1ccc(Cl)cc1 (stereo not drawn) ?
FMDV antiviral: 26%; Sm TGR inh: -10%; RE007 growth inh: -2%; TbPYK inhibitor: 18µM*

How did COc1ccc(OC)c(NS(=O)(=O)c2cc3c(cc2Cl)N(C(C)=O)CCO3)c1 do in these assays?
FMDV antiviral: 40%; Sm TGR inh: 2.5µM*; TbPYK inhibitor: 0%

How did Cc1c(C(=O)NCCCc2ccncc2)cnn1-c1nccc(-c2ccccc2F)n1 do in these assays?
FMDV antiviral: -20%

How did COc1ccc2[nH]c3c(=O)n(CCCCC(=O)N4CCC(C(N)=O)CC4)c(=S)[nH]c3c2c1 do in these assays?
FMDV antiviral: -10%; Sm TGR inh: -9%; RE007 growth inh: -16%; TbPYK inhibitor: 6.3µM*

Results for C=CCn1c(O)c(C(CC)=Nc2ccc3c(c2)CCC3)c(=O)[nH]c1=O ?
FMDV antiviral: inconclusive; Sm TGR inh: -1%; RE007 growth inh: 11%; TbPYK inhibitor: -6%

What do the screens show for `CCOc1ccc(NC(=O)CN2C(=O)C(c3ccccc3)=NC23CCCCCC3)cc1`?
FMDV antiviral: 8%; Sm TGR inh: 3%; TbPYK inhibitor: 5%

What do the screens show for `O=C(c1cnsn1)N1CCOc2ccc(CN3CCOCC3)cc2C1`?
FMDV antiviral: 18%

How did C/C(CC(=O)Nc1ccc([N+](=O)[O-])cc1)=N\NC(=O)c1ccccc1O do in these assays?
FMDV antiviral: 10%; Sm TGR inh: -25%; RE007 growth inh: -11%; TbPYK inhibitor: 2%

What do the screens show for `COc1ccc(-c2sc3ccc(N4CCOCC4)cc3c2C#CC(C)(C)O)cc1`?
FMDV antiviral: -18%; Sm TGR inh: -19%; RE007 growth inh: -1%; TbPYK inhibitor: -4%

How did CC/C(O)=N/S(=O)(=O)c1ccc(-c2c(-c3ccccc3)noc2C)cc1 do in these assays?
TbPYK inhibitor: 3%

Results for O=S(=O)(NCc1nnc2n1CCN(Cc1ccccc1Cl)CC2)c1ccccc1 ?
FMDV antiviral: -12%

Results for O=C(Nc1nc2ccccc2[nH]1)c1ccc(OC(F)F)cc1 ?
FMDV antiviral: 13µM*; Sm TGR inh: 1%; RE007 growth inh: -20%; TbPYK inhibitor: -4%

Results for O=C(C1CC1)N1CCC(Oc2cccc(C(=O)N3CCCCC3CCO)c2)CC1 (stereo not drawn) ?
FMDV antiviral: 13%; Sm TGR inh: 4%; RE007 growth inh: -8%; TbPYK inhibitor: -5%

Results for CCOC(=O)c1ccc(N2C(=O)c3[nH]nc(-c4ccc(OC)cc4)c3C2c2cccc(O)c2)cc1 (stereo not drawn) ?
FMDV antiviral: 32µM*; Sm TGR inh: 2%; TbPYK inhibitor: -10%

What do the screens show for `Cc1cccc2c(Nc3ccc4c(c3)OCO4)nc(CN3CCC(N4CCCCC4)CC3)nc12`?
FMDV antiviral: -12%

What do the screens show for `Cc1cc(Cl)n2c(nc3cc(F)c(F)cc32)c1C#N`?
FMDV antiviral: 18µM*; Sm TGR inh: 1.1µM*; RE007 growth inh: inconclusive; TbPYK inhibitor: -3%

What do the screens show for `COc1cccc(C(Nc2ccccc2)c2ccc3ccc(C)nc3c2O)c1` (stereo not drawn)?
FMDV antiviral: -8%; RE007 growth inh: -8%

How did O=c1c2c([N+](=O)[O-])cc([N+](=O)[O-])cc2sn1Cc1ccccc1 do in these assays?
FMDV antiviral: -10%; Sm TGR inh: 0%; RE007 growth inh: -38%; TbPYK inhibitor: 1.6µM*

What do the screens show for `CCc1cccc(CC)c1N(COC)C(=O)Cn1c(C)nc2ccccc21`?
FMDV antiviral: 10µM*; Sm TGR inh: 0%; TbPYK inhibitor: inconclusive

How did CCn1c(SCC(=O)NCc2ccco2)nc2ccccc2c1=O do in these assays?
FMDV antiviral: -7%; Sm TGR inh: 45µM*; RE007 growth inh: -6%; TbPYK inhibitor: -1%

How did O=C(c1cccc(Cl)c1)N1CCC(c2nc3c(nnn3Cc3ccc(F)cc3F)c(=O)[nH]2)CC1 do in these assays?
FMDV antiviral: -23%; Sm TGR inh: 2%; TbPYK inhibitor: -1%

How did COc1ccc(N(C(C)C(=O)NCc2ccco2)S(C)(=O)=O)cc1 (stereo not drawn) do in these assays?
FMDV antiviral: -4%; Sm TGR inh: 25µM*; RE007 growth inh: 13%; TbPYK inhibitor: -19%

Results for Cc1ccccc1OCC(=O)Nc1ccc2nc(SCC(=O)N3CCOCC3)sc2c1 ?
FMDV antiviral: 28µM*; Sm TGR inh: 2%; TbPYK inhibitor: 5%

What do the screens show for `COC(=O)Nc1c(-c2ccccc2)nc2ccccn12`?
FMDV antiviral: 7%; Sm TGR inh: -1%; RE007 growth inh: -5%; TbPYK inhibitor: 0%

What do the screens show for `CCOC(=O)N1CCN(C(=O)COc2cccc3c2CCN(Cc2ccc(F)cc2)C3=O)CC1`?
FMDV antiviral: 14µM*; Sm TGR inh: -9%; RE007 growth inh: 6%; TbPYK inhibitor: 3%
